Experimental findings from PubChem BioAssay (NCATS) are described below.

Results filed as inconclusive are left out. The source made the active and inactive calls. Unless noted, calls follow the shape of the dose curve; as a rule, active = well fitted curve in the direction sought with a large enough effect; inconclusive = small, poorly fitted or top-dose-only effect, or another doubt; inactive = no such curve, though single readings can be large; an effect the other way counts as inactive or inconclusive.

Assay [1] in a line: qHTS Assay for Lipid Storage Modulators (AID 1519; calls by dose curve). The conditions noted are these: Drosophila S3 cells, BODIPY lipid droplet/cell ratio, laser cytometry, cells loaded with oleic acid; for activity change, negative = inhibition: at 57.5 µM (top of the series). The gist of the method:
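Cells seeded at 5,000 per well were treated with compounds over a concentration series and loaded with oleic acid (400 uM, as added). Lipid droplet fluorescence (488 nm excitation, 500-530 nm channel) was read by laser-scanning cytometry and normalized to 20 uM Triacsin C.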
On the technique in general: Quantitative high-throughput screening tests each substance at several concentrations.

Assay [2] deals with Cytochrome P450 3A4 (Homo sapiens) (UniProt P08684). The assay is described as follows: qHTS Assay for Inhibitors and Substrates of Cytochrome P450 3A4 (AID 884). Also: nearly all actives have a fitted effect of over 50% in size. Also: potency is read from the fitted curve at half-maximal effect. Particulars: recombinant CYP3A4, Luciferin-PPXE luminescence; series mostly up to 57.1 µM. The gist of the method:
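Luminescent readout of luciferin produced by CYP3A4 (20 nM) dealkylation of Luciferin-PPXE, 25 uM (its KM). NADPH-driven reaction ran 60 min at RT after 10 min compound preincubation; data scaled to 57 uM ketoconazole as 100% inhibition.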

A short description of assay [3]: Confirmation and Secondary Assay for Modulators of Hemoglobin Beta Chain Splicing at IVS2 654 locus (AID 910).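 Also: HeLa cells stably carrying EGFP split by mutant beta-globin IVS2-654 intron; per-well total GFP intensity by laser scanning cytometry after 2-day treatment; % of control where 0% means no effect.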 The conditions noted are these: HeLa EGFP-654 splicing reporter, GFP fluorescence, 48 h; series mostly up to 38.3 µM. The gist of the method:
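Readout: per-well total peak green fluorescence (488 nm ex, 500–520 nm em) from objects 5–250 µm, reflecting correct splicing of an EGFP-654 reporter. Compounds were applied for 2 days at 37 °C to overnight-plated HeLa EGFP-654 cells; controls were DMSO and 500 nM IVS2-654 PNA.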

The target in assay [4] is Ubiquitin carboxyl-terminal hydrolase 1 (Homo sapiens) (UniProt O94782). Nature of the assay: Inhibitors of USP1/UAF1: Pilot qHTS (AID 504865).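 Also: rhodamine fluorescence freed from ubiquitin-rhodamine substrate followed over time; top concentration of the series differs between compounds; % is scaled to controls: 0 for no effect and ±100 for the full control effect; nearly all actives have a fitted effect of over 35% in size.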 The conditions noted are these: purified USP1/UAF1, Ub-rhodamine cleavage fluorescence; series mostly up to 54.9 µM. The gist of the method: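 Kinetic fluorescence assay: 1nM USP1/UAF1, 15 min compound preincubation, then 150nM Ub-Rho; 480/540 nm.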
Ubiquitin carboxyl-terminal hydrolase 1 (Homo sapiens), sequence (O94782 whole entry, looked up): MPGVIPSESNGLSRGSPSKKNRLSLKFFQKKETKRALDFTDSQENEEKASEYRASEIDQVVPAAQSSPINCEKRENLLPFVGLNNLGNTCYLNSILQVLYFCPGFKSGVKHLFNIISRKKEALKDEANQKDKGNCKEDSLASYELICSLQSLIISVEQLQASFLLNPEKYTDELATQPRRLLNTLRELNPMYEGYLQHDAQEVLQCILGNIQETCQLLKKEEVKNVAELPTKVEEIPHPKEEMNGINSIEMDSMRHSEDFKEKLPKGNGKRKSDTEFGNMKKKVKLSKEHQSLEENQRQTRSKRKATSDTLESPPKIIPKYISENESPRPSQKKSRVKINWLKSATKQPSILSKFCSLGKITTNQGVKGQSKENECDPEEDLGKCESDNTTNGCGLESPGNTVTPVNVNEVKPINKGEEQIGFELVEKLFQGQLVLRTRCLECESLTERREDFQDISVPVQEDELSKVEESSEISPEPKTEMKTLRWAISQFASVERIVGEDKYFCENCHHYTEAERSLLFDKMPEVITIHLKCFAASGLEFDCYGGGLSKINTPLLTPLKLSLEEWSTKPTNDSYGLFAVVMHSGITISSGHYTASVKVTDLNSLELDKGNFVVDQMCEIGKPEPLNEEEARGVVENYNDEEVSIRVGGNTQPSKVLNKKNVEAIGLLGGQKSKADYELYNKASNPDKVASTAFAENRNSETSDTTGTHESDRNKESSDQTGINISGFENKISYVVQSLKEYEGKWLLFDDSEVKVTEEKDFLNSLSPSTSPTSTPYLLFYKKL

Assay [5] has as its target Lysosomal acid glucosylceramidase (Homo sapiens) (UniProt P04062). Nature of the assay: Glucocerebrosidase-p2 (AID 348; in the data active = potency below about 10 µM; also: potency is read from the fitted curve at half-maximal effect). The conditions noted are these: purified GBA, blue fluorogenic substrate, 40 min. The gist of the method:
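Normal human glucocerebrosidase (0.2 nM) with blue fluorogenic substrate (80 uM final) in citrate/phosphate pH 5.9 with 10mM sodium taurocholate, 0.01% tween-20; 40 min RT, NaOH/glycine stop; fluorescence Ex 365/Em 440; AC50 from a titration from 0.6 nM upwards.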

The nature of assay [6]: AP1 Signaling Pathway (AID 357; active = well fitted curve in either direction with a large enough effect, not every such curve was filed as active;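 also: ME-180 reporter cells stimulated with EGF at its EC50 level; % is scaled to controls: 0 for no effect and ±100 for the full control effect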). The conditions noted are these: ME-180 AP-1-bla reporter, EGF-induced, beta-lactamase ratio, 5 h; at 7.69 µM (top of the series) unless noted. The gist of the method:
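Titration-series screen for positive or negative modulators of EC50 EGF-induced signaling in ME-180 cells carrying an AP-1-driven beta-lactamase reporter. After 5 hours at 37 degrees Celsius, CCF4 460nm/530nm emission ratio gave %Activity; AC50 values derived.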

The target of assay [7] is Cytochrome P450 1A2 (Homo sapiens) (UniProt P05177). Nature of the assay: p450-cyp1a2 (AID 410; calls by dose curve; also: potency is read from the fitted curve at half-maximal effect;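 as to activity change, negative = inhibition: -100% = full effect of reference inhibitor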). The conditions noted are these: recombinant CYP1A2, luciferin-ME demethylation, luminescence; series mostly up to 57 µM. The gist of the method:
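O-Demethylation of luciferin 6' methyl ether by human CYP1A2 is monitored as luciferase luminescence. Substrate sits at Km (100uM); enzyme is 20nM. Values are scaled to 57 uM furafylline as maximal inhibition.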

Assay [8] can be described thus: NFAT Signaling Pathway (AID 444; active = well fitted curve in either direction with a large enough effect, not every such curve was filed as active;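 also: carbachol stimulus at about its EC50 of 1 µM final; % is scaled to controls: 0 for no effect and ±100 for the full control effect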). Particulars: Jurkat NFAT-bla M1, carbachol, beta-lactamase ratio, 5 h; at 7.69 µM (top of the series) unless noted. The gist of the method: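 Read-out: CCF4 FRET ratio (460 nm/530 nm) after 1 h RT dye loading, used for %activity and AC50 from titration series. Cells: Jurkat NFAT-β-lactamase/M1 line, treated with compound plus 1 uM carbachol for 5 h, 37 °C.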

Assay [9] is described as follows: Stat Signaling Pathway (AID 446; active = well fitted curve in either direction with a large enough effect, not every such curve was filed as active;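 also: ME-180 cervical cancer cells given 40 pM IL-6 alongside compound; SIE-controlled beta-lactamase reporter measured as 460/530 nm FRET emission ratio; % is scaled to controls: 0 for no effect and ±100 for the full control effect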). The conditions noted are these: ME-180 (cervical carcinoma) SIE beta-lactamase reporter, IL-6 stimulated, 5 h; at 7.69 µM (top of the series) unless noted. The gist of the method:
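Overnight-plated ME-180 cells bearing a STAT Inducible Element beta-lactamase reporter; 5 h co-exposure to compound and 40 pM IL-6; values normalized to 300 pM IL-6 and 125 nM JAK inhibitor controls.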

Assay [10] has as its target Glucocorticoid receptor (Homo sapiens) (UniProt P04150). Nature of the assay: GR-GFP Redistribution (AID 450;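 active = compounds whose dose series gives a full or clear partial fitted curve of increased nuclear translocation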; also: potency is read from the fitted curve at half-maximal effect). The conditions noted are these: U2OS GR-GFP nuclear translocation, laser cytometry, 2 h.
Assay [11] shares this target. The assay is described as follows: GR-EFC Redistribution (AID 451; calls by dose curve; also: potency is read from the fitted curve at half-maximal effect). Particulars: CHO-K1 GR-EFC translocation, beta-gal luminescence, 2 h. The gist of the method:
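Translocation of GR-ED fusion to nuclear EA restores b-gal, read by luminescence after 1 h room-temperature detection. Engineered CHO-K1 biosensor cells, 1,000/well, exposed 2 h at 37 C to titrations up to 46 uM final.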

The target of assay [12] is Mitogen-activated protein kinase 10 (Mus musculus) (UniProt Q61831). The assay is described as follows: JNK3 AlphaScreen Assay (AID 530; active = well fitted curve in either direction with a large enough effect, not every such curve was filed as active;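 also: kinase came from lysate of stimulated human HepG2 cells; signal reports phosphorylation of biotinylated GST-cJun 1-79 at Ser73 with 10 µM ATP; % is scaled to controls: 0 for no effect and ±100 for the full control effect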). Particulars: JNK3 lysate, c-Jun phosphorylation; series mostly up to 57.1 µM. The gist of the method: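 qHTS titrations with 15 min compound pre-incubation before adding ATP (10 uM final). Read-out: AlphaScreen of Ser73-phosphorylated biotin-GST-cJun using HepG2 lysate JNK3 activated by IL-1β and TNFα.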
(In general: Bead proximity is the source of the signal in Alpha formats.)

Assay [13] deals with 3',5'-cyclic-AMP phosphodiesterase 4B (Homo sapiens) (UniProt Q07343). The assay is described as follows: qHTS Assay for Inhibitors of PDE-IV (AID 607; active = well fitted activation curve with a large enough effect in the main read-out, with a control signal flat, not every such curve was filed as active; also: % of control where 0% means no effect). The conditions noted are these: HEK293 ACTOne CNG channel cells, membrane potential fluorescence; series mostly up to 22.9 µM. The gist of the method:
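Live HEK293 cells with a modified cyclic nucleotide-gated (CNG) channel report intracellular cAMP via membrane-potential dye fluorescence (ex 535/em 590 nm). Endogenous PDE-IV was targeted. Compounds were tested at up to 22.9 uM final; RO 20-1724 100 uM served as control.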

The target of assay [14] is Dual specificity protein kinase CLK4 (Homo sapiens) (UniProt Q9HAZ1). The assay is described as follows: qHTS Assay for Inhibitors of CDC-like Kinase 4 (Kinase-Glo Assay) (AID 1770). Also: % is scaled to controls: 0 for no effect and ±100 for the full control effect; nearly all actives have a fitted effect of over 65% in size. Particulars: recombinant Clk4, Kinase-Glo ATP depletion luminescence; series mostly up to 66.7 µM. The gist of the method: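 Inhibition was judged from remaining ATP, measured by Ultra-Glo luciferase bioluminescence after Clk4 (25 nM) had acted on RS peptide at 1 uM ATP for 4.5 hours, room temperature.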
Dual specificity protein kinase CLK4 (Homo sapiens), sequence (Q9HAZ1 whole entry, looked up): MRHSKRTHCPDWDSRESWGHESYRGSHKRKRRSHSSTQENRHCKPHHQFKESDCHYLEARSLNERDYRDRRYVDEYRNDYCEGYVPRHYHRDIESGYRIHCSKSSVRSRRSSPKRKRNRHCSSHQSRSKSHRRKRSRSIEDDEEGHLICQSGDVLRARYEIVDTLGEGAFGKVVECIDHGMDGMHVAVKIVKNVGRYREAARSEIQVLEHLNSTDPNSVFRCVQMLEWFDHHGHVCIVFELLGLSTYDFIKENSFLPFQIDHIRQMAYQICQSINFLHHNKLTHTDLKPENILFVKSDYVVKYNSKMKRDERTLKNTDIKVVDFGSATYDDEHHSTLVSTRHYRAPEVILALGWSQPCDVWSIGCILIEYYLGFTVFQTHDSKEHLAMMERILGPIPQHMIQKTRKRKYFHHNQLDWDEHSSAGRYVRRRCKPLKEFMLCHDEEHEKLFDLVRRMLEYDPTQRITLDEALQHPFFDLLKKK

For assay [15] the target is unchanged. The assay is described as follows: qHTS Assay for Inhibitors of CDC-like Kinase 4 (ADP-Glo Assay) (AID 1771). Also: % is scaled to controls: 0 for no effect and ±100 for the full control effect; nearly all actives have a fitted effect of over 70% in size. The conditions noted are these: recombinant CLK4, ADP-Glo luminescence; series mostly up to 80 µM. The gist of the method: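 Compounds are pin-transferred onto substrate mix (100 uM RS peptide, 1 uM ATP), then 25 nM Clk4 is added. After 1 hr at room temperature, ADP-Glo reagent runs 45 min, detection reagent 30 min, then luminescence is read.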

For assay [16] the target is unchanged. The assay is described as follows: qHTS Assay for Inhibitors of CDC-like Kinase 4 (ADP-FP Assay) (AID 1795).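 Also: recombinant human CLK4 phosphorylating RS repeat peptide at 1 µM ATP; % is scaled to controls: 0 for no effect and ±100 for the full control effect; nearly all actives have a fitted effect of over 60% in size.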 Particulars: Transcreener ADP fluorescence polarization; series mostly up to 50 µM. The gist of the method: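 Inhibition of ADP formation by 6.25 nM Clk4 is measured using 1 uM ATP and 100 uM RS repeat peptide over one hour. Produced ADP displaces a fluorescent tracer from antibody, lowering polarization.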

Assay [17] has as its target Cytochrome P450 2C19 (Homo sapiens) (UniProt P33261). The assay is described as follows: qHTS Assay for Inhibitors and Substrates of Cytochrome P450 2C19 (AID 899). Also: % is scaled to controls: 0 for no effect and ±100 for the full control effect; nearly all actives have a fitted effect of over 60% in size. Particulars: recombinant CYP2C19, luciferin-H EGE luminescence; series mostly up to 57.1 µM. The gist of the method:
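Luminescence readout of luciferin formed from 10uM Luciferin-H EGE (KM level) by 5 nM CYP2C19 in 50mM KPO4. 60 min NADPH-driven reaction at 37C after 10 min compound preincubation; data scaled to 57uM ketoconazole inhibition.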

The target of assay [18] is Cytochrome P450 3A4 (Homo sapiens) (UniProt P08684). Nature of the assay: qHTS Assay for Activators of Cytochrome P450 3A4 (AID 885). Also: nearly all actives have a fitted effect of over 65% in size. Particulars: recombinant CYP3A4, Luciferin-PPXE luminescence, 60 min; series mostly up to 57.1 µM. The gist of the method: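 Using 20nM recombinant human CYP3A4 in potassium phosphate (200mM), substrate Luciferin-PPXE at 25uM, luminescent luciferin detection followed a 60-min RT NADPH reaction; data scaled to 57 uM ketoconazole.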
Cytochrome P450 3A4 (Homo sapiens), sequence (P08684 whole entry, looked up): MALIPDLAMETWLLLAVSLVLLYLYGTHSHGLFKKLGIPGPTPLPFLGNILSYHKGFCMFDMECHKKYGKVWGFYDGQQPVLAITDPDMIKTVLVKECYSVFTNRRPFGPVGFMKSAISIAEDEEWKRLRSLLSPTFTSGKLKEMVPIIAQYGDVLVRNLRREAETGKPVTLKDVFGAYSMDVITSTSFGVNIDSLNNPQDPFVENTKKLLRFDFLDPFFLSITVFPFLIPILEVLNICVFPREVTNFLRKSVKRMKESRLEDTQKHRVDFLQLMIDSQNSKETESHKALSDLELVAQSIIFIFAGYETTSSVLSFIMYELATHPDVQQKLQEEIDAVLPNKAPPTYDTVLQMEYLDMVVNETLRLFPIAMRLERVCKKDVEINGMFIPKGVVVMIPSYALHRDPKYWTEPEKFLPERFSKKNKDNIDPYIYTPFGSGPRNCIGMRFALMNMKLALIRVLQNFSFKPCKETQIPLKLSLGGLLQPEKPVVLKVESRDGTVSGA

Assay [19] in a line: Confirmation and Secondary Assay for Modulators of Hemoglobin Beta Chain Splicing at IVS2 705 locus (AID 930).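 Also: HeLa cells stably expressing the EGFP-705 splicing reporter; % of control where 0% means no effect.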 Particulars: HeLa EGFP-705 splicing reporter, GFP fluorescence, 48 h; series mostly up to 38.3 µM. The gist of the method: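 Assay measures total GFP intensity per well in HeLa EGFP-705 cells after 2 days with compound; mis-splicing normally truncates EGFP, so fluorescence indicates corrected splicing.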

The mark [20] stands for this setting: measured here: cell count channel max response.
Where [21] appears, read: measured here: lipid channel max response.

3',5'-cyclic-AMP phosphodiesterase 4B (Homo sapiens), sequence (Q07343 whole entry, looked up): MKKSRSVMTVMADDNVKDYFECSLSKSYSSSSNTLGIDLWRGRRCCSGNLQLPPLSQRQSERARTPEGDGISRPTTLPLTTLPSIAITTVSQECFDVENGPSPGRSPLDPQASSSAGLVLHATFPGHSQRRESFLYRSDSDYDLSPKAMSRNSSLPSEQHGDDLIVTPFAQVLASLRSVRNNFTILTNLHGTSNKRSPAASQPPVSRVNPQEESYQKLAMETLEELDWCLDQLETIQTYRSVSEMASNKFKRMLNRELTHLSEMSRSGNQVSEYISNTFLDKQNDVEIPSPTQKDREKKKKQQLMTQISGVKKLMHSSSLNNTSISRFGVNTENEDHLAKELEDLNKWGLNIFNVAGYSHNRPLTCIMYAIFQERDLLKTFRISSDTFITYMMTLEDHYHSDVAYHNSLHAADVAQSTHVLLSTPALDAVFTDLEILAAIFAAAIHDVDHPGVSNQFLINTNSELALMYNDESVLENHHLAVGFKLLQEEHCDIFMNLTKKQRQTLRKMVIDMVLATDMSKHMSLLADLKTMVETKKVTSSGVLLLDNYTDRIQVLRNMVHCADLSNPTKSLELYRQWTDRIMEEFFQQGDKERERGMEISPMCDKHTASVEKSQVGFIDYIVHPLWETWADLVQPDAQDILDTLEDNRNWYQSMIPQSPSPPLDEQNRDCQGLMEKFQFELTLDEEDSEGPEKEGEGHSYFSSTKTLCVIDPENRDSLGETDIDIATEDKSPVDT
Cytochrome P450 1A2 (Homo sapiens), sequence (P05177 whole entry, looked up): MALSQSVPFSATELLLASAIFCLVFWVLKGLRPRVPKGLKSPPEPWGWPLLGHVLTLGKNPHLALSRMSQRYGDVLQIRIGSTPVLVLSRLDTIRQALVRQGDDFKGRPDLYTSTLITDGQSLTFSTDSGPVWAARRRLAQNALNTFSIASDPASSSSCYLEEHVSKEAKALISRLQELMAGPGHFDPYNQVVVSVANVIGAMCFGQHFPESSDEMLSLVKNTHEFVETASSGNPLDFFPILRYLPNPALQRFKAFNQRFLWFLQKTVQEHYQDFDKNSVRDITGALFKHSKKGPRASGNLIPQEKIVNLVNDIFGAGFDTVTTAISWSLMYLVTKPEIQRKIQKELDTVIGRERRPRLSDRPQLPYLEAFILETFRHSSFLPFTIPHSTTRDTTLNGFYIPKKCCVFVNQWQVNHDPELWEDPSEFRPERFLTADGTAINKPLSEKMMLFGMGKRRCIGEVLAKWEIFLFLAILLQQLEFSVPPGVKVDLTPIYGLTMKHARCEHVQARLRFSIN
Lysosomal acid glucosylceramidase (Homo sapiens), sequence (P04062 whole entry, looked up): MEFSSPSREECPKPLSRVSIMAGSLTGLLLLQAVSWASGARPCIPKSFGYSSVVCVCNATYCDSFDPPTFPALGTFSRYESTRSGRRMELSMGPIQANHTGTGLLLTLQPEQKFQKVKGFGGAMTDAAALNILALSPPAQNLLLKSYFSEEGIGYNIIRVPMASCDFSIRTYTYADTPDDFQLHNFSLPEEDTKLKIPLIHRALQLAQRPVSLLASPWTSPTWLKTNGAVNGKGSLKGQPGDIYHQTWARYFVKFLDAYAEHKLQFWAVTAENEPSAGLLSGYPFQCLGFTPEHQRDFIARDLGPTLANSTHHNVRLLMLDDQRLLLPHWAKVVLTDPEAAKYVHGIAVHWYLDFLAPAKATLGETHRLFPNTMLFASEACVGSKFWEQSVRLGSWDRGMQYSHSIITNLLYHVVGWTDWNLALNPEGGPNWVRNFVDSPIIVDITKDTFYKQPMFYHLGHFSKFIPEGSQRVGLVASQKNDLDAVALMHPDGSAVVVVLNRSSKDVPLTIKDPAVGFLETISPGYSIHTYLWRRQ
Glucocorticoid receptor (Homo sapiens), sequence (P04150 whole entry, looked up): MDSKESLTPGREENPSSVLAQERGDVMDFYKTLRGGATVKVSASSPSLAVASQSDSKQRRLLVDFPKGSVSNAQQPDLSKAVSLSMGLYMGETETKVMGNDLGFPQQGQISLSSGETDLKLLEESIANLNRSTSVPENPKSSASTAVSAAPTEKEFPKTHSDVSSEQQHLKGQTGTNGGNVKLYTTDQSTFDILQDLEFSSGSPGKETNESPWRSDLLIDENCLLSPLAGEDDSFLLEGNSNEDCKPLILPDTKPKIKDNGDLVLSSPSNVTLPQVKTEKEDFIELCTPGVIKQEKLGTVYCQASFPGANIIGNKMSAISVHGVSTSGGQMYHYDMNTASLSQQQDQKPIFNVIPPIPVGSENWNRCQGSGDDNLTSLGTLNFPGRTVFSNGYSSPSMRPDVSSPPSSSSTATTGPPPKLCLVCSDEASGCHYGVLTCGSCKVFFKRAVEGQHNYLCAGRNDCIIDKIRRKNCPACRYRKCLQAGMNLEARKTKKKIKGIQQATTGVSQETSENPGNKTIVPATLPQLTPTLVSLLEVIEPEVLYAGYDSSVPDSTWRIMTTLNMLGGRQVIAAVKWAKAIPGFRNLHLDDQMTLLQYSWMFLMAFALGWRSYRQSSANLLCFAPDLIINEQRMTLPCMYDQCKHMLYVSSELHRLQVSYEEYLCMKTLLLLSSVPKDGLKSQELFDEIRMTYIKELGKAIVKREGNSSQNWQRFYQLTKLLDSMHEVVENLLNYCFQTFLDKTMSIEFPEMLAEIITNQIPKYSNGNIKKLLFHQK
Cytochrome P450 2C19 (Homo sapiens), sequence (P33261 whole entry, looked up): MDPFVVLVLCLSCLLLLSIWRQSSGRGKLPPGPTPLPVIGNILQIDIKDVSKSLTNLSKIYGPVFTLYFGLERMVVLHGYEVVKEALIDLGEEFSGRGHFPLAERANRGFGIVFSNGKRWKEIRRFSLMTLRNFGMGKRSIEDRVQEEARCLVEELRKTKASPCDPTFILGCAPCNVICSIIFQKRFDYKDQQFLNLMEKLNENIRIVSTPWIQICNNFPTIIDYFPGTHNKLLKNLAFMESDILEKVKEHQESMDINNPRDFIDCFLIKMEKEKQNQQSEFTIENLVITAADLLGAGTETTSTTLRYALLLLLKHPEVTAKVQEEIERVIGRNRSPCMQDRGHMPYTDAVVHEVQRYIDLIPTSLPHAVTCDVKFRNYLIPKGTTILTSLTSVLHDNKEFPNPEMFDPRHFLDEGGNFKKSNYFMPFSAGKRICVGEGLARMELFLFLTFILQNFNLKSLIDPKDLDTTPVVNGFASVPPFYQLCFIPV

For the compound `CN1CCc2c(cc(O)c(O)c2Cl)C(c2cccc(Cl)c2)C1` (stereo unspecified), the activity change, negative = inhibition in [1] is -5.99% (inactive). Further, the results for the max response in assay [1] (setting [20]) and in [1] (setting [21]) were 26.1% and 9.27%, respectively.
On to `CC(C)=CCC/C(C)=C/CC/C(C)=C/CC/C(C)=C/CC/C(C)=C/CC/C(C)=C/CC/C(C)=C/CC/C(C)=C/CC/C(C)=C/CO`, for which the Potency result in assay [2], in assay [3] and in assay [4] was “inactive” throughout. The activity change, negative = inhibition in [1] is 5.78% (inactive). Also, the figures for the max response in [1] (setting [20]) and in [1] (setting [21]) were 6.17% and 20.4%, respectively.
Regarding `N#CCCn1c(=O)c(-c2cc(F)cc(F)c2)nc2cnc(Oc3ccccc3)nc21`, the Potency in assay [5] is > 11.4 µM (inactive); in assay [7], 2 µM (active); in assay [10], > 9.22 µM (inactive); in assay [11], > 46 µM (inactive). Also, the activity change, negative = inhibition in [6] is -18% (inactive); in assay [8], 1.84% (inactive); in [1] it was 7.78% (inactive). In addition, the activity, negative = inhibition in assay [9] was -2.23% (inactive). Further, the Potency result in [12], in assay [13], in assay [14], in [15], in assay [16] and in assay [4] was “inactive” each time. Besides, the max response in [1] (setting [20]) amounted to 10.8%; in assay [1] (setting [21]), 17.1%.
For `COc1cc2c3cc1Oc1c(OC)c(OC)cc4c1[C@@H](Cc1ccc(O)c(c1)Oc1ccc(cc1)C[C@@H]3N(C)CC2)N(C)CC4`, the Potency entry in assay [7], in [12] and in [17] was “inactive” each time. The Potency in assay [10] and in assay [11] was > 46 µM (inactive) in each case. In addition, the activity change, negative = inhibition in assay [1] is 6.85% (inactive). Also, the results for the max response in [1] (setting [20]) and in assay [1] (setting [21]) were 20.8% and 29.4%, respectively.
On to `Nc1c2ccccc2nc2ccccc12` (tested in a mixture with another compound), for which the Potency result in [18], in assay [3] and in [4] was “inactive” in each case. In addition, in [1], the activity change, negative = inhibition was -15.1% (inactive). Also, the max response is -8% in assay [1] (setting [20]) and -17.5% in [1] (setting [21]).
In the case of `C=C[C@](C)(O)CCC1C(=C)CC(OC(C)=O)C2C(C)(C)CCCC12C` (stereo partly specified), the Potency in assay [2] was 2.51 µM (active). In addition, the Potency entry in assay [18] and in assay [3] was “inactive” in each case. The compound was called inactive in assay [19]. The activity change, negative = inhibition in assay [1] is -0.933% (inactive). Moreover, the max response was found to be 1.16% in assay [1] (setting [20]) and 0.207% in [1] (setting [21]).
In the case of `COc1ccccc1-c1nc(N(C)C)c2ccccc2n1`, the Potency in [5] was > 11.4 µM (inactive); in assay [7] it was 0.398 µM (active); in [10] it was > 46 µM (inactive); in assay [11], > 46 µM (inactive). Also, the activity change, negative = inhibition is 19.2% (inactive) in [6], -18.6% (inactive) in assay [8] and -1.18% (inactive) in assay [1]. In addition, in assay [9], the activity, negative = inhibition was 31.2% (inactive). The Potency result in assay [12], in assay [13], in assay [18], in assay [14], in [15] and in assay [16] was “inactive” each time. Further, the Potency result in assay [4] is “inactive”. Besides, the max response is 4.21% in assay [1] (setting [20]) and -1.67% in [1] (setting [21]).
For `Cc1noc(C)c1-c1cncnc1N1CCN(C)CC1`, the Potency in assay [5] was > 11.4 µM (inactive); in assay [10] it was > 46 µM (inactive); in assay [11], > 46 µM (inactive). The results for the activity change, negative = inhibition in [6], in assay [8] and in [1] were 1.14% (inactive), -0.298% (inactive) and -1.64% (inactive), respectively. Also, the Potency result in assay [7], in assay [12], in assay [13], in [18], in [17] and in [14] was “inactive” throughout. The Potency entry in assay [15], in [16] and in assay [4] was “inactive” in each case. For the same compound, the activity, negative = inhibition in [9] is 24.7% (inactive). Also, the max response in assay [1] (setting [20]) is 15.1%; in assay [1] (setting [21]), 9.71%.
